For 18 molecules, growth inhibition results are on record in PubChem BioAssay (NCI).

This is part of a sample that, as a whole, favours compounds with a hit. Of some 79,000 tested, about 15% had one in any assay. A number with no mark means an inactive call. Cut-off read from the data, not from the text of the source: active = growth inhibition above about 70%; inactive = the rest.

This experiment can be described thus: NCI Yeast Anticancer Drug Screen. Data for the bub3 strain (AID 167). The note with it: S. cerevisiae bub3 mutant strain, at 50.0 µM, stronger effect = higher value. The method in brief: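 Steps: expose the mutant yeast strain to compound; grow alongside vehicle-treated cultures; measure growth; express inhibition against the vehicle cultures.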
Consider `NC(=O)Nc1ccc(Cl)cc1[N+](=O)[O-]`, for which the growth inhibition is -6.45%. The value for `CCCCCCCCCCCCCCCCS(=O)(=O)N/N=C/c1ccccc1O` was 6.2%; that for `CCCCOC(=O)c1cc2ccccc2oc1=O` was 27.2%; that for `O=C1O/C(=C(/Cl)c2cccc3ccccc23)c2ccccc21` was -16.9%. The same measure for `CC1(c2ccc(Cl)cc2)NC(=O)NC1=O` (stereo not drawn): 9.85%.

On to `CCCCCCCCCC(=O)N/N=C/c1ccco1`, for which the growth inhibition was 69.4%.

For `Cc1ccc(C(C)C)c(OC2OC(C(=O)O)C(O)C(O)C2O)c1` (stereo not drawn), the growth inhibition was 10.9%. The same measure for `Cc1ccc(OS(=O)Nc2cccc(N)c2)cc1` (stereo not drawn): -8.4%. On to `CCCCC1C(=O)N=C2C=CC=CN2C1=O` (stereo not drawn), for which the growth inhibition is -24.2%. With `NC(=O)NC(=O)OCCOC(=O)NC(N)=O`, the growth inhibition was -8.85%. `CSc1nc2ncnc(N(C)C)c2[nH]1`: the growth inhibition was -7.4%. In the case of `Nc1ccc(C(=O)NN2C(=O)C(Cl)C2c2cc(Br)ccc2O)cc1` (stereo not drawn), the growth inhibition was 29.1%. The same measure for `Cc1cc(=O)c2cc(-c3ccccc3)ccc2[nH]1`: -1.5%.

On to `CCN(CC)C(=O)C1CCN(CCC(=O)Nc2ccccc2)CC1`, for which the growth inhibition was 5.15%. Regarding `Cc1cc(C)c(CC(=O)NCC(=O)NN)c(C)c1`, the growth inhibition is -12%. The value for `CCC/C=C/c1cc2c(cc1O)CC[C@@H]1[C@@H]2CC[C@]2(C)[C@@H](O)CC[C@@H]12` was 41.3%; that for `COc1ccccc1NC(=O)CC(C)=O` was -15.8%; that for `CO[C@@H]1[C@@H](OC2OC(C)C(OC3CC(C)(O)C(OC(=O)CC(C)C)C(C)O3)C(N(C)C)C2O)[C@@H](CC=O)C[C@@H](C)C(=O)/C=C/C2O[C@H]2C[C@@H](C)OC(=O)C[C@H]1OC(C)=O` (stereo partly drawn) was -14.3%.
